# Measured values published in PubChem BioAssay AID652128 (Broad Institute, 2013).
# The list shows a part of the results. Results filed as inconclusive are left out. Active and inactive are the calls of the source.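 How the source made its calls: active means fitted half-maximal concentration for signal loss at or below twice the highest dose tested, in every separate run (actives reach about 64 µM in these data); inconclusive means runs disagree, or flat partial signal loss, or poor fit; inactive means the rest.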
# Assay: DNA-binding compounds via dye displacement, dose response, artefact control for RAD52 inhibitor project, biochemical, fluorescence polarization, cherry-pick (AID 652128)
# Conditions: Salmon sperm DNA/acridine orange FP displacement
SMILES,outcome,AC50
C[N+]1(C)CCOC(O)(c2ccc(-c3ccc(C4(O)C[N+](C)(C)CCO4)cc3)cc2)C1 (stereo not given),inactive,
COc1ccc2c(c1O)-c1cccc3c1[C@@H](C2)N(C)CC3,inactive,
CCOc1cccc(=NC2CCCCC2)c2c(C)[nH]c(C)c12,,36 µM (active)
CC1=CC(=Cc2sc3ccccc3[n+]2C)C=C(C)O1,inactive,
CCCCCCCCCCCCn1ccc(=N)cc1,inactive,
